Bioassay records: PubChem, National Center for Advancing Translational Sciences (NCATS)
The list is not random: actives were taken first. Their share in the collection is about 8.7%.
ALOX12 inh: Primary qHTS assay for inhibitors of human arachidonate 12S-lipoxygenase (ALOX12): Round 2. Polyunsaturated fatty acid lipoxygenase ALOX12 (Homo sapiens), P18054. purified 12hLO, xylenol orange hydroperoxide absorbance. Potency, µM (top dose mostly 108 µM), actives largely listed as inhibitors. 580,000 compounds, 1.1% hits
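Purified human 12hLO (150 nM final) in 25 mM Hepes, 0.01% Triton X-100, pH 7.0 was preincubated 15 min at room temperature with compound. Then 40 uM arachidonic acid was added, 30 min. Hydroperoxide was read by Fe-XO absorbance ratio 573/405 nm.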
JMJD2A Tudor: qHTS Assay for Inhibitors of JMJD2A-Tudor Domain. Lysine-specific demethylase 4A (Homo sapiens), O75164. AlphaScreen JMJD2A-Tudor / H3K4me3 peptide binding. Potency, µM (top dose mostly 114 µM), hits mostly inhibitors. 390,000 compounds, 4.4% hits; also: nearly all actives have a fitted effect of over 50% in size
BAZ2B block: qHTS Assay for Inhibitors of BAZ2B. Bromodomain adjacent to zinc finger domain protein 2B (Homo sapiens), Q9UIF8. Potency, µM (top dose mostly 114 µM), usual class: inhibitors. 360,000 compounds, 4.4% hits. AID 504333, 2011. AlphaScreen BAZ2B-H3K14Ac peptide displacement; also: nearly all actives have a fitted effect of over 60% in size
Target sequence (Q9UIF8 whole entry, looked up, the tested form may be a part): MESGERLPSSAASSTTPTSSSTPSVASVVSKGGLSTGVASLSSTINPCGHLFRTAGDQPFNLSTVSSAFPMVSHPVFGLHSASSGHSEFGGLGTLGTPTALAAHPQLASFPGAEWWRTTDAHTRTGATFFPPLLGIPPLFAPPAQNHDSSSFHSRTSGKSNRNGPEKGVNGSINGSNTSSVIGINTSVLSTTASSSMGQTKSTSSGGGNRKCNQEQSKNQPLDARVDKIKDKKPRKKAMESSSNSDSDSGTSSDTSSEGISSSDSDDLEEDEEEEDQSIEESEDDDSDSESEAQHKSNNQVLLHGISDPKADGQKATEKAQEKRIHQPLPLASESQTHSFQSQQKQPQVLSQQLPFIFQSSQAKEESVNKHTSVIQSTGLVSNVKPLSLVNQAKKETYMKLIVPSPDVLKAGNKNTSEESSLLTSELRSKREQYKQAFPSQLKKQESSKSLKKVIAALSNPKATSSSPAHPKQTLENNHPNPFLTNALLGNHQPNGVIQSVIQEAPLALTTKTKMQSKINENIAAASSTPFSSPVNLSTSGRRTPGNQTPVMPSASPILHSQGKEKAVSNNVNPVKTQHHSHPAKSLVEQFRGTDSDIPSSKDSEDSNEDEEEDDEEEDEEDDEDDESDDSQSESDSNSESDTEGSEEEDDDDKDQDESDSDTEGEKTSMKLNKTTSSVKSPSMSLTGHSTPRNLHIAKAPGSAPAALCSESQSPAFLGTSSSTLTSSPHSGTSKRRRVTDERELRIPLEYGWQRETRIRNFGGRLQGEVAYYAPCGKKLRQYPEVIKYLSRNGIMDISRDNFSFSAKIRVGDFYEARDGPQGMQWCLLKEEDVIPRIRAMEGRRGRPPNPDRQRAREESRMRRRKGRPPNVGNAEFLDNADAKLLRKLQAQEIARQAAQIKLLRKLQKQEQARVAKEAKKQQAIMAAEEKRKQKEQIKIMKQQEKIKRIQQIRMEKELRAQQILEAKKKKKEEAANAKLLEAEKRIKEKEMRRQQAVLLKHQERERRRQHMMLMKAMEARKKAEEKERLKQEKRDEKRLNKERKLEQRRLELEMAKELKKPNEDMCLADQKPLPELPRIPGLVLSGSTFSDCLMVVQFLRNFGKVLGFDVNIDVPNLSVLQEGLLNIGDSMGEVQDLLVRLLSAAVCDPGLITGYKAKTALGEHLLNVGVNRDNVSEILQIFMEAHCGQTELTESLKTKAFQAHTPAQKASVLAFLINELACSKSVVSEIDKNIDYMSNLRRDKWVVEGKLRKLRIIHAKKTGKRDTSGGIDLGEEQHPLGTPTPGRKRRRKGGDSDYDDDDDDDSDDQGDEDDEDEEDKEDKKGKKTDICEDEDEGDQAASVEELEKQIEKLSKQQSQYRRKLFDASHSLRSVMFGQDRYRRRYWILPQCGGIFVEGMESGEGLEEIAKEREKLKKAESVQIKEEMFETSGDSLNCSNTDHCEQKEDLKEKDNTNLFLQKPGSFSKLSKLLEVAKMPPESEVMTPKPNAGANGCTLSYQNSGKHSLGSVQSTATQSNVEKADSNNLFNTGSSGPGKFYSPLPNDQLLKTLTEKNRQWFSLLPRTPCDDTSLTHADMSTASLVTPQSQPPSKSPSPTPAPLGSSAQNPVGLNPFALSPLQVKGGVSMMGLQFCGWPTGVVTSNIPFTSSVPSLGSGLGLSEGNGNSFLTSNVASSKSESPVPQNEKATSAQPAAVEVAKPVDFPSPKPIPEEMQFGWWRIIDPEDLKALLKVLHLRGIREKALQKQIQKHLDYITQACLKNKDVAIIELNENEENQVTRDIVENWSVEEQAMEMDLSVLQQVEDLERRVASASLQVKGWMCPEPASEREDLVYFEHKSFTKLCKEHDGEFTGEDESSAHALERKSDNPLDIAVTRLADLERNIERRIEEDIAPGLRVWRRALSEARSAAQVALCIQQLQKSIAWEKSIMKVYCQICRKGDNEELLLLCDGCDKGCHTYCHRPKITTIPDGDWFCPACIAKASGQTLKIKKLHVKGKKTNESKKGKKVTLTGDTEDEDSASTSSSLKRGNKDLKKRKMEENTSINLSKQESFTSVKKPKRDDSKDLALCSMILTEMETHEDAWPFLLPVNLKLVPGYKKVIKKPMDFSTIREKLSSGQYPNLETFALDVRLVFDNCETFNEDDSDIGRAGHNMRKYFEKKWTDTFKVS
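AlphaScreen luminescence quantifies BAZ2B engagement of H3K14Ac peptide; the protein and biotinylated peptide are both at 50 nM final, buffer PBS pH 7.4 with 0.01% Tween-20, all steps at room temperature.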
Sfp inh: qHTS Assay for Inhibitors of Bacillus subtilis Sfp phosphopantetheinyl transferase (PPTase). 4'-phosphopantetheinyl transferase ffp (Bacillus subtilis), Q9F4F7. Biochemical Sfp PPTase activity, qHTS. Potency, µM, hits mostly inhibitors. 310,000 compounds, 3.5% hits. AID 1490, 2009;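 also: the enzyme is Sfp with the accession as filed and its product quenches rhodamine fluorescence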
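Fluorescence-quenching assay: 15 nM Sfp-PPTase preincubated 15 min at room temperature with compound, then 5 uM rhodamine-CoA and 12.5 uM BHQ-2-labelled YbbR peptide added. Fluorescence (ex 525/em 598 nm) read at start and after 30 min; difference gives rate.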
HP1b chromo inh: HTS for Inhibitors of HP1-beta Chromodomain Interactions with Methylated Histone Tails; 390,000 compounds, 0.56% hits; Potency, µM (top dose mostly 114 µM), actives largely listed as inhibitors; AID 540317, 2011; AlphaScreen HP1-beta / biotin-H3K9me3 peptide binding; also: nearly all actives have a fitted effect of over 70% in size
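Compound inhibition of the preformed complex between 50 nM HP1-beta and 50 nM biotinylated H3K9me3 peptide was read by AlphaScreen. Buffer was PBS pH 7.4 with 0.01% Tween-20. Incubations ran 30 min at room temperature, with 10 ug/mL donor/acceptor beads.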
G9a block: qHTS Assay for Inhibitors of Histone Lysine Methyltransferase G9a; AID 504332, 2011; 350,000 compounds, 8.8% hits; Potency, µM (series often up to 102 µM), hits mostly inhibitors; G9a H3K9 monomethylation, AlphaScreen, 2 h; also: nearly all actives have a fitted effect of over 75% in size
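AlphaScreen read-out: biotin-H3K9 peptide (500 nM) methylation by 20 nM enzyme with 20 uM SAM, 2 h at room temperature after 15 min compound preincubation; anti-monomethyl H3K9 antibody plus donor/acceptor beads, 10 min dark.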
A number is an active result; . = inactive; ? = inconclusive; / = not tested or not shown; [ ] = remark or other dose. Calls follow the shape of the dose curve; as a rule, active = well fitted curve in the direction sought with a large enough effect; inconclusive = small, poorly fitted or top-dose-only effect, or another doubt; inactive = no such curve, though single readings can be large; an effect the other way counts as inactive or inconclusive.

SMILES | ALOX12 inh | JMJD2A Tudor | BAZ2B block | Sfp inh | HP1b chromo inh | G9a block
O=C(NC(=S)NNC(=O)[C@H]1C[C@@H]1c1ccccc1)c1ccc(F)cc1 | . | . | . | ? | . | /
Cc1ccccc1C(=O)NNC(=S)NC(=O)c1cccs1 | . | . | . | . | . | ?
CN(CC(=O)Nc1ccc(Cl)c(C(F)(F)F)c1)C(=O)COc1cccc2cccnc12 | . | / | / | / | / | /
O=C1N(C2CCN(S(=O)(=O)c3cnc[nH]3)CC2)C(c2ccccc2)C12CCCC2 (stereo unspecified) | . | / | / | / | / | /
CCCCSc1nc2c(c(=O)[nH]c(=O)n2C)n1CCc1ccccc1 | . | . | . | . | . | ?
CN(CC1CCOC1)S(=O)(=O)c1ccc(Cl)cc1 (stereo unspecified) | . | / | / | / | / | /
Cc1ccc(S(=O)(=O)N(C(=O)c2ccncc2)c2ccc(OC(=O)c3ccncc3)c3ccccc23)cc1 | . | 40µM | . | 25µM | . | 8.9µM
COCCN1CN(S(=O)(=O)c2cccc(Cl)c2)c2nc3ccccc3nc21 | . | . | . | . | . | 45µM
CN(C)c1nc2c(c(=O)[nH]1)CCN(Cc1cc(Cl)ccc1F)CC2 | . | / | / | / | / | /
CN(C)N1C(=O)CC(c2ccc(F)cc2)C2=C1CC(C)(C)CC2=O (stereo unspecified) | . | / | / | / | / | /
COc1cccc(C(=O)CN2CCN(S(=O)(=O)c3cccc([N+](=O)[O-])c3)CC2)c1 | . | . | . | . | . | 20µM
Cc1ccc(-c2cc(C3C4C=CCCC4(C)C(=O)N3Cc3ccccc3)ccc2F)cc1 (stereo unspecified) | / | . | / | . | . | /
Cc1cccc(NC(=S)NCC2(C)CCCC3(C)c4ccc(C(C)C)cc4CCC23)c1 (stereo unspecified) | 16µM | / | / | / | / | /
Nc1nc2sc3c(c2cc1C(=O)NCC(=O)O)CCCC3 | ? | . | . | . | . | ?
COc1cccc(C2=Cc3ccc(F)cc3C(CC(C)=O)N2c2ccc(-c3cncnc3)cc2)c1 (stereo unspecified) | 31.6µM | / | / | / | / | /
CN(Cc1ccccc1)c1oc(COc2ccccc2F)nc1C#N | . | ? | 28µM | ? | . | 28µM
CCN1CCN(c2c(Cl)cccc2NC(=O)c2ccc([N+](=O)[O-])o2)CC1 | . | / | / | / | / | /
CCOc1ccccc1CN1CCNC(=O)C1CC(=O)N1CCCOCC1 (stereo unspecified) | . | / | / | / | / | /
C=CCN1CN(S(=O)(=O)c2cccc(Cl)c2)c2nc3ccccc3nc21 | ? | . | . | . | . | 79µM
CCNc1nc(N)c(C(=O)c2ccc(Cl)cc2)s1 | . | / | / | / | / | /
O=C(COc1ncnc2scc(-c3ccc(F)cc3)c12)NCc1ccco1 | . | . | . | . | . | /
CN1/C(=C/C(=S)NC(=O)C2(C)CC2(Cl)Cl)C(C)(C)c2ccccc21 (stereo unspecified) | 22µM | 35µM | 20µM | . | 18µM | ?
COc1ccc(NC(=O)Nc2ccccc2SC)cc1 | . | . | . | . | . | 50µM
Cc1ccccc1CNC(=O)C(=O)Nc1nccs1 | . | . | / | . | . | 12.6µM
CC1CCN(C(=O)c2ccc(SCc3ccccc3F)c([N+](=O)[O-])c2)CC1 | . | ? | . | . | ? | 28µM
SMILES | ALOX12 inh | JMJD2A Tudor | BAZ2B block | Sfp inh | HP1b chromo inh | G9a block
Cc1ccc(C(=O)O)cc1-n1c(C)cc(C=O)c1C | ? | . | 79.4µM | . | . | ?
NCCNCCNCCN | . | . | ? | . | . | .
CC(=O)Nc1ccc(CNC2(Cc3cc(CN4CCOCC4)on3)COC2)cc1 | . | / | / | / | / | /
Cc1ccc(NC(=O)N2CCCC(Cn3c(C4CC4)nc4cccnc43)C2)cc1F (stereo unspecified) | . | / | / | / | / | /
O=C(COc1ccccc1)NCc1n[nH]c(=S)n1-c1ccccc1 | . | 8.91µM | . | . | . | 20µM
COC(=O)C1=C(C)NC(C)=C(C(=O)OC)C1c1ccc(-c2cccc([N+](=O)[O-])c2)o1 | ? | ? | . | . | . | 79µM
COc1ccccc1CNC(=O)C1=C(c2ccccc2)c2cc(Cl)ccc2S(=O)(=O)N1C | . | / | / | / | / | /
CCOc1cccc(/C=C2/NC(=O)N(CC(=O)Nc3cccc(C)c3)C2=O)c1O | . | . | . | . | . | .
C/C(CCc1ccc2c(c1)OCO2)=N\N=C(/N)SC1CC(=O)N(c2ccc(Cl)cc2)C1=O (stereo unspecified) | . | ? | . | 56.2µM | . | .
Cc1ccc(S(=O)(=O)c2c(N)n(Cc3ccco3)c3nc4ccccc4nc23)cc1C | . | . | . | 35.5µM | . | ?
COc1ccc2c(=O)c3c(=O)n(Cc4ccco4)c(C(C)C)nc3oc2c1 | . | . | . | ? | . | ?
COc1ccc(NC(=O)c2ncoc2-c2ccc(OC)c(OC)c2)c(OC)c1 | . | / | / | / | / | /
COc1cc(/C=N/NC(=O)c2cc(-c3ccco3)nc3ccccc23)cc(OC)c1O | ? | ? | ? | . | . | /
CSc1ccc(C2=NN(S(C)(=O)=O)C(c3ccc4nccnc4c3)C2)cc1 (stereo unspecified) | . | / | / | / | / | /
O=c1[nH]c(CSc2nc3ccccc3s2)nc2ccccc12 | . | . | . | ? | . | ?
O=C(NC(=S)Nc1ccc2[nH]ncc2c1)c1ccccc1 | . | ? | . | . | . | ?
Cc1ccc(SCCOCCN2CCc3ccccc3C2)cc1 | ? | 40µM | . | . | ? | ?
CNc1c(NS(=O)(=O)c2ccc(N3CCCC3=O)cc2)c(=O)oc2ccccc12 | . | / | / | / | / | /
COc1ccc(C2=Nc3ccccc3N(C(=O)c3ccc(C)cc3)C2C(=O)Nc2c(C)cccc2C)cc1 (stereo unspecified) | 0.79µM | / | / | / | / | /
COc1cccc(CN(C(=O)c2sc3cc(C)ccc3c2Cl)C2CCS(=O)(=O)C2)c1 (stereo unspecified) | . | / | / | / | / | /
Cn1nc(C(=O)Nc2cccc(S(=O)(=O)N3CCCCC3)c2)c2ccccc2c1=O | . | . | . | / | . | 39.8µM
CC1CCC(C(C)C)C(OC(=O)COC(=O)c2cc(O)ccc2N)C1 (stereo unspecified) | ? | ? | ? | . | . | 10µM
